# Laboratory results taken from PubChem BioAssay (NCATS).
# Inconclusive results are not listed. Values without a mark were called inactive. Calls of active or inactive are those of the source. Calls come from the whole dose curve; as a rule, active = well fitted inhibition curve with a large enough effect; inconclusive = small, poorly fitted or top-dose-only effect; inactive = no such curve, though single readings can be large or run the other way.
# Experiment: Primary qHTS for small molecule stabilizers of the endoplasmic reticulum resident proteome: Secreted ER Calcium Modulated Protein (SERCaMP) assay (AID 1508630)
# Conditions: SH-SY5Y GLuc-SERCaMP (Gaussia luciferase released on ER calcium loss) secretion, thapsigargin, luminescence; series mostly up to 38.4 µM; activity change, negative = inhibition: at the top concentration
# From the text: Assay Provider: Brandon K. Harvey Ph.D.
# National Institute on Drug Abuse, National Institutes of Health, Baltimore, MD
# Endoplasmic reticulum (ER) dysregulation is associated with human pathologies including neurodegenerative, cardiovascular, muscular, and diabetic conditions. Maintenance of ER calcium is critical for functions of the ER and its depletion can lead to loss of ER resident proteins, in a process termed exodosis. Therapeutic compounds capable of attenuating the redistribution of ER proteins under pathological conditions may slow or stop disease progression. To identify such compounds, we performed a quantitative high-throughput screen (qHTS) using the SERCaMP assay, which monitors secretion of ER resident proteins triggered by calcium depletion.
# SERCaMP was initially developed as a reporter of ER calcium homeostasis using a Gaussia luciferase with a modified signal peptide and carboxy-terminus (GLuc-SERCaMP), modifications that confer secretion of the reporter in response to ER calcium depletion (Henderson et al., 2014). The assay was used to screen 9,501 compounds, including a collection of drugs approved by the FDA (US), EMA (EU), NHI (Japan), and HC (Canada) regulatory agencies (Huang et al., 2011). Since the SERCaMP reporter reflects the exodosis phenomenon (Trychta et al., 2018a), compounds identified in the screen have the potential to prevent exodosis by different mechanisms such as stabilizing ER calcium or augmenting ERS retrieval.
# 1. Henderson, M.J., Wires, E.S., Trychta, K.A., Richie, C.T., and Harvey, B.K. (2014). SERCaMP: a carboxy-terminal protein modification that enables monitoring of ER calcium homeostasis. Mol Biol Cell 25, 2828-2839.
# 2. Huang, R., Southall, N., Wang, Y., Yasgar, A., Shinn, P., Jadhav, A., Nguyen, D.T., and Austin, C.P. (2011). The NCGC pharmaceutical collection: a comprehensive resource of clinically approved drugs enabling repurposing and chemical genomics. Sci Transl Med 3, 80ps16.
# 3. Trychta, K.A., Back, S., Henderson, M.J., and Harvey, B.K. (2018a). KDEL Receptors Are Differentially Regulated to Maintain the ER Proteome under Calcium Deficiency. Cell Rep 25, 1829-1840 e1826.
# SEQUENCE No. (1, 2, 3, etc.); […] (e.g., Cells, Incubation, Reagent, etc.); VALUE and DESCRIPTION.
# 1; Reagent; 5 uL; 1000 SH-SY5Y cells per wells
# 3; Compound; 23 nL; Control inhibitor / compound library
# 5; Reagent; 100 nM; Thapsigargin
# 7; Reagent; 1 uL; 0.5x coelenterazine
# 8; Detection; Luminescence; ViewLux imaging system
# NOTES (numbers refer to sequence above)
# 1; SH-SY5Y human neuroblastoma cells stably expressing GLuc-SERCaMP (SH-SY5Y-GLuc-ASARTDL) cells were seeded in 1,536 well white tissue culture treated plates (Corning, Cat# 7464) in DMEM-high glucose-sodium pyruvate (ThermoFisher Scientific, Cat #10569) supplemented with 10% bovine growth serum (Hyclone), 10 U/ml penicillin (Gibco), 10 ug/ml streptomycin (Gibco), and 20 mM HEPES.
# 2; Assay plates were incubated for 5 hour at 37C in a humidified incubator containing 5% CO2.
# 3; qHTS libraries (23 nl, final concentrations of 1.53 uM, 7.67 uM, 38.3 uM) or controls (neutral control: DMSO, positive control: dantrolene) were added using a Kalypsis pin-tool Robotic System equipped with 1536 pinheads.
# 4; Cells were then incubated for 16 hours at 37C, 5% CO2.
# 5; Thapsigargin was added at 100 nM to deplete ER calcium stores.
# 6; Cells were incubated for 4 hour (37 °C, 5% CO2)
# 7; Gaussia luciferase in the medium was measured by adding 1 ul of 0.5x coelenterazine (final concentration 0.07x) prepared in Gaussia Luciferase Glow Assay Buffer (Pierce), without addition of the Cell Lysis Buffer Reagent.
# 8; Luminescence was measured using a ViewLux […] CCD imaging system (Perkin Elmer) equipped with clear filters. […] The same controls were also used for the calculation of the Z' factor, a measure of assay quality control, as previously described (Zhang et al., 1999). […]
# % is set by controls: 0 for no effect and ±100 for the full control effect.
SMILES,"activity change, negative = inhibition",outcome
CCCN(CCC)CCc1c[nH]c2ccccc12,-6.01% [at 76.3 µM],
Oc1c(Br)cc(Br)cc1Br,0.153%,
O=C(O)Cc1ccccc1,45.7%,
CC[C@H]1C[C@H]2[C@@H]3CCC4=CC(=O)CC[C@@H]4[C@H]3CC[C@]2(C)[C@H]1O,-2.49%,
C[N+]1(C)[C@@H]2CC[C@H]1CC(OC(=O)C(CO)c1ccccc1)C2 (stereo not given in full),10.3%,
COc1ccc(OC)c(CC(C)N)c1 (stereo not given),-26.9% [at 76.3 µM],
C=CCN1CC[C@]23CCCC[C@H]2[C@H]1Cc1ccc(O)cc13,-24.1%,
CC(Cc1ccccc1)NCCCCl (stereo not given),22.6%,
CNC(C)Cc1ccccc1OC (stereo not given),2.83%,
CCOC(=O)C(c1c(O)c2ccccc2oc1=O)c1c(O)c2ccccc2oc1=O,12%,
COc1ccc2c(C(=O)c3ccc(Cl)cc3)c(C)n(CC(=O)O)c2c1,-4.62%,
COP(=O)(OC)C(O)C(Cl)(Cl)Cl (stereo not given),-26.7%,
CC1=C2[C@H]3OC(=O)[C@@H](C)[C@@H]3CC[C@@]2(C)C=CC1=O,50.9%,
O=C(O)c1nn(Cc2ccc(Cl)cc2Cl)c2ccccc12,,inactive
C#C[C@]1(O)CC[C@H]2[C@@H]3CCC4=CC(=O)CCC4=C3C=C[C@@]21CC,6.16%,
CCC(OC(C)=O)C(CC(C)NC)(c1ccccc1)c1ccccc1 (stereo not given),255% [at 76.3 µM],
Cc1nc2ccccc2c(=O)n1-c1ccccc1Cl,-0.162% [at 76.3 µM],
CC(C)=C[C@@H]1[C@@H](C(=O)OCc2coc(Cc3ccccc3)c2)C1(C)C,-8.37%,
CCOP(=S)(OCC)O/N=C(\C#N)c1ccccc1,-22.1%,
CCN(CC)CCOC(=O)C(C)(c1ccccc1)c1ccccc1,-18.5%,

SMILES,"activity change, negative = inhibition",outcome
C1CN2CCC1CC2,-24.9%,
CC[C@]1(O)CC[C@H]2[C@@H]3CCC4=CCCC[C@@H]4[C@H]3CC[C@@]21C,7.81%,
CC(=O)OC1(c2ccccc2)CCN(CCc2ccccc2)CC1,-25.4% [at 76.3 µM],
CCOC(=O)NC(C)(C)Cc1ccc(Cl)cc1,-14.6%,
Oc1ccc([C@H]2CNCc3c2ccc(O)c3O)cc1O,-15.7%,
CCCC(C)C1(CC)C(=O)N=C(S)NC1=O (stereo not given),-20%,
C[C@]12CC[C@H]3[C@@H](CCC4=CC(=O)CC[C@@H]43)[C@@H]1CC[C@@H]2O,-4.33%,
ClCCCN1CCN(c2cccc(Cl)c2)CC1,36.2%,
CCOC(=O)NC(O)C(Cl)(Cl)Cl (stereo not given),-20.1%,
CC(C)C(Br)C(=O)NC(N)=O (stereo not given),-23.7%,
NCc1cccnc1,-9.71%,
CC(C)(C)OC(=O)c1ncn2c1[C@@H]1CCCN1C(=O)c1c(Br)cccc1-2,-17.8%,
CN(C)C(=O)Oc1cc(OC(=O)N(C)C)cc(C(O)CNC(C)(C)C)c1 (stereo not given),24.2%,
CC(Cc1ccccc1)NCc1ccccc1Cl (stereo not given),33.1%,
O=C(CBr)Nc1ccc(Cl)cc1C(=O)c1ccccc1F,-26.3%,
c1ccc2nc(N3CCNCC3)ccc2c1,-16.2%,
CC(C)NCC(O)c1ccc(N)c(C#N)c1 (stereo not given),,inactive
CCCCCCCCC(=O)NCc1ccc(O)c(OC)c1,150%,
COc1cc(CC(C)N)c(OC)cc1Br (stereo not given),66.1% [at 76.3 µM],
COCC(=O)N(c1c(C)cccc1C)C(C)C(=O)OC (stereo not given),-29.9%,
